# Assay results reported in PubChem BioAssay AID1159580 (chemical genetic matrix, 2015).
# Several values for one entry are separate records, joined by “and”; a condition that tells them apart may be missing. Equal entries are not always repeated. Among all 5,500 compounds or so, about 2,000 (36%) were called active. Inconclusive results (about 18%) are left out. Rule as the data show it: active = normalized growth mostly below about 0.91 (no sharp cut-off); inconclusive = no clear call, values can overlap the other calls; inactive = mostly above about 0.92. The list shows a part of the results.
# Experiment: chemical genetic growth profiling, strain panel (AID 1159580);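 also: tested at 20 µM; growth read once vehicle control cultures reached saturation at 30 °C; 1 = growth at the plate median or of vehicle wells; lower values mean less growth of the strain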
# Settings: S. cerevisiae deletion strains, growth OD
smiles,measurement,setting,value
O=C(O[C@@H]1Cc2c(O)cc(O)cc2O[C@@H]1c1cc(O)c(=O)c2c(O)c(O)cc([C@H]3Oc4cc(O)cc(O)c4C[C@H]3OC(=O)c3cc(O)c(O)c(O)c3)c2c1)c1cc(O)c(O)c(O)c1,normalized growth,"locus YAL013W, strain DEP1, stronger effect = lower value",0.633 (active)
same,normalized growth,"locus YAL021C, strain ccr4, stronger effect = lower value",0.0843 (active)
same,normalized growth,"locus YAL026C, strain drs2, stronger effect = lower value",0.432 (active)
same,normalized growth,"locus YAL030W, strain snc1, stronger effect = lower value",0.604 (active)
same,normalized growth,"locus YBL061C, strain skt5, stronger effect = lower value",0.513 (active)
same,normalized growth,"locus YBR009C, strain hhf1, stronger effect = lower value",0.434 (active)
same,normalized growth,"locus YBR021W, strain FUR4, stronger effect = lower value",0.986 (inactive)
same,normalized growth,"locus YBR023C, strain chs3, stronger effect = lower value",0.43 (active)
same,normalized growth,"locus YBR171W, strain sec66, stronger effect = lower value",0.918 (inactive)
same,normalized growth,"locus YBR229C, strain ROT2, stronger effect = lower value",0.981 (inactive)
same,normalized growth,"locus YBR231C, strain swc5, stronger effect = lower value",0.418 (active)
same,normalized growth,"locus YBR279W, strain paf1, stronger effect = lower value",0.554 (active)
same,normalized growth,"locus YCL011C, strain gbp2, stronger effect = lower value",0.509 (active)
same,normalized growth,"locus YCL016C, strain dcc1, stronger effect = lower value",0.754 (active)
same,normalized growth,"locus YCL029C, strain bik1, stronger effect = lower value",0.966 (inactive)
same,normalized growth,"locus YCL061C, strain MRC1, stronger effect = lower value",0.724 (active)
same,normalized growth,"locus YCL069W, strain vba3, stronger effect = lower value",0.776 (active)
same,normalized growth,"locus YCR088W, strain abp1, stronger effect = lower value",0.892 (active)
same,normalized growth,"locus YDL005C, strain med2, stronger effect = lower value",0.821 (active)
same,normalized growth,"locus YDL035C, strain GPR1, stronger effect = lower value",0.658 (active)
same,normalized growth,"locus YDL040C, strain nat1, stronger effect = lower value",0.868 (active)
same,normalized growth,"locus YDL074C, strain BRE1, stronger effect = lower value",0.58 (active)
same,normalized growth,"locus YDL101C, strain DUN1, stronger effect = lower value",0.706 (active)
same,normalized growth,"locus YDL134C, strain PPH21, stronger effect = lower value",0.741 (active)
same,normalized growth,"locus YDL185W, strain tfp1, stronger effect = lower value",0.995 (inactive)
same,normalized growth,"locus YDL192W, strain arf1, stronger effect = lower value",0.955 (inactive)
same,normalized growth,"locus YDR001C, strain nth1, stronger effect = lower value",0.962 (inactive)
same,normalized growth,"locus YDR069C, strain doa4, stronger effect = lower value",0.105 (active)
same,normalized growth,"locus YDR101C, strain arx1, stronger effect = lower value",1 (inactive)
same,normalized growth,"locus YDR137W, strain rgp1, stronger effect = lower value",0.485 (active)
same,normalized growth,"locus YDR150W, strain NUM1, stronger effect = lower value",0.851 (active)
same,normalized growth,"locus YDR159W, strain sac3, stronger effect = lower value",0.735 (active)
same,normalized growth,"locus YDR162C, strain NBP2, stronger effect = lower value",0.344 (active)
same,normalized growth,"locus YDR195W, strain ref2",0.76 (active)
same,normalized growth,"locus YDR297W, strain sur2, stronger effect = lower value",0.45 (active)
same,normalized growth,"locus YDR318W, strain mcm21, stronger effect = lower value",0.981 (inactive)
same,normalized growth,"locus YDR334W, strain swr1, stronger effect = lower value",0.468 (active)
same,normalized growth,"locus YDR335W, strain msn5, stronger effect = lower value",0.604 (active)
same,normalized growth,"locus YDR388W, stronger effect = lower value",1.01 (inactive)
same,normalized growth,"locus YDR392W, strain spt3, stronger effect = lower value",0.81 (inactive)
same,normalized growth,"locus YDR502C, strain sam2, stronger effect = lower value",0.866 (active)
same,normalized growth,"locus YEL003W, strain gim4, stronger effect = lower value",0.527 (active)
same,normalized growth,"locus YEL037C, strain rad23, stronger effect = lower value",0.686 (active)
same,normalized growth,"locus YEL061C, strain CIN8 (second series), stronger effect = lower value",0.915 (inactive)
same,normalized growth,"locus YEL061C, strain CIN8, stronger effect = lower value",0.817 (active)
same,normalized growth,"locus YER015W, strain faa2, stronger effect = lower value",0.305 (active)
same,normalized growth,"locus YER016W, strain bim1, stronger effect = lower value",0.823 (active)
same,normalized growth,"locus YER110C, stronger effect = lower value",1.04 (inactive)
same,normalized growth,"locus YER111C, strain swi4, stronger effect = lower value",0.692 (active)
same,normalized growth,"locus YER155C, strain BEM2 (second series), stronger effect = lower value",0.836 (active)
same,normalized growth,"locus YER155C, strain BEM2, stronger effect = lower value",1 (inactive)
same,normalized growth,"locus YER167W, strain BCK2, stronger effect = lower value",0.896 (active)
same,normalized growth,"locus YFR010W, strain ubp6, stronger effect = lower value",0.571 (active)
same,normalized growth,"locus YGL078C, strain dbp3, stronger effect = lower value",1.02 (inactive)
same,normalized growth,"locus YGL086W, strain mad1, stronger effect = lower value",0.893 (active)
same,normalized growth,"locus YGL167C, strain pmr1, stronger effect = lower value",0.551 (active)
same,normalized growth,"locus YGL173C, strain kem1, stronger effect = lower value",0.181 (active)
same,normalized growth,"locus YGL227W, strain vid30, stronger effect = lower value",0.989 (inactive)
same,normalized growth,"locus YGL240W, strain doc1, stronger effect = lower value",0.693 (active)
same,normalized growth,"locus YGL248W, strain PDE1, stronger effect = lower value",0.681 (active)
same,normalized growth,"locus YGL253W, strain hxk2, stronger effect = lower value",0.555 (active)
same,normalized growth,"locus YGR078C, strain PAC10, stronger effect = lower value",0.787 (active)
same,normalized growth,"locus YGR135W, strain pre9, stronger effect = lower value",0.828 (active)
same,normalized growth,"locus YGR229C, strain SMI1, stronger effect = lower value",0.0949 (active)
same,normalized growth,"locus YGR252W, strain gcn5, stronger effect = lower value",0.896 (inactive)
same,normalized growth,"locus YHR013C, strain ard1, stronger effect = lower value",0.322 (active)
same,normalized growth,"locus YHR027C, strain rpn1, stronger effect = lower value",0.186 (active)
same,normalized growth,"locus YHR030C, strain SLT2, stronger effect = lower value",0.856 (active) and 1.02 (inactive)
same,normalized growth,"locus YHR079C, strain IRE1 (second series), stronger effect = lower value",1.01 (inactive)
same,normalized growth,"locus YHR079C, strain IRE1, stronger effect = lower value",1.04 (inactive)
same,normalized growth,"locus YHR094C, strain hxt1, stronger effect = lower value",1.04 (inactive)
same,normalized growth,"locus YHR129C, strain ARP1, stronger effect = lower value",0.845 (active)
same,normalized growth,"locus YHR142W, strain chs7, stronger effect = lower value",0.493 (active)
same,normalized growth,"locus YHR200W, strain rpn10, stronger effect = lower value",0.969 (inactive)
same,normalized growth,"locus YIL066C, strain RNR3, stronger effect = lower value",0.509 (active)
same,normalized growth,"locus YIL073C, strain SPO22, stronger effect = lower value",0.196 (active)
same,normalized growth,"locus YIL125W, strain kgd1, stronger effect = lower value",1.04 (inactive)
same,normalized growth,"locus YIR030C, strain dcg1, stronger effect = lower value",1.03 (inactive)
same,normalized growth,"locus YJL092W, strain hpr5, stronger effect = lower value",0.856 (active)
same,normalized growth,"locus YJL095W, strain BCK1 (second series), stronger effect = lower value",0.269 (active)
same,normalized growth,"locus YJL095W, strain BCK1, stronger effect = lower value",0.59 (active) and 1.02 (inactive)
same,normalized growth,"locus YJL115W, strain asf1, stronger effect = lower value",0.91 (inactive)
same,normalized growth,"locus YJL129C, strain trk1, stronger effect = lower value",0.812 (active)
same,normalized growth,"locus YJL134W, strain LCB3, stronger effect = lower value",0.965 (inactive)
same,normalized growth,"locus YJL154C, strain vps35, stronger effect = lower value",0.842 (active)
same,normalized growth,"locus YJL164C, strain tpk1, stronger effect = lower value",0.419 (active)
same,normalized growth,"locus YJL166W, strain qcr8, stronger effect = lower value",0.371 (active)
same,normalized growth,"locus YJL168C, strain set2, stronger effect = lower value",1.01 (inactive)
same,normalized growth,"locus YJL187C, strain SWE1 (second series), stronger effect = lower value",0.512 (active)
same,normalized growth,"locus YJL187C, strain SWE1, stronger effect = lower value",0.457 (active)
same,normalized growth,"locus YJR043C, strain POL32, stronger effect = lower value",0.599 (active)
same,normalized growth,"locus YJR066W, strain TOR1, stronger effect = lower value",0.96 (inactive)
